Data taken from PubChem BioAssay (Tox21).
Results filed as inconclusive are left out. A number with no mark means an inactive call. Unless noted, the call rests on the fitted dose curve; in most records, active means well fitted cell-killing curve with a large enough effect in the repeat runs; inconclusive means weak or mixed curves; inactive means flat fitted curve, though single readings scatter.

Experiment: qHTS assay to identify small molecule agonists of the progesterone receptor (PR) signaling pathway - cell viability counter screen (AID 1346799; calls by dose curve; further: nearly all actives have a fitted effect of over 45% in size)
Details: PR-UAS-bla HEK293T viability, CellTiter-Glo luminescence, 16 h; series mostly up to 92.4 µM; activity change, negative = cytotoxicity: at the top concentration
How it was run: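 Counter screen in the PR-UAS-bla HEK293T wells (2% charcoal-stripped FBS, 16 h compound exposure at 37 C) after the bla read. CellTiter-Glo added, 30 min at room temperature, luminescence read as cell viability.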
On the % scale 0 is the no-effect control and ±100 the full control effect.

SMILES	activity change, negative = cytotoxicity
CCCOC(=O)CCCCC(=O)OCCC	2.39%
OCCCCCCCl	9.21%
COCC(=O)Nc1c(I)c(C(=O)NCC(O)CO)c(I)c(C(=O)N(C)CC(O)CO)c1I (stereo not drawn)	2.93% [at 42.5 µM]
CNC(=O)NC	8.47%
O=C(O)/C=C/c1ccccc1	1.58%
CC(CC(=O)O)CC(C)(C)C (stereo not drawn)	4.82%
COC(=O)CCC(=O)O	3.6%
O=C1OC(=O)c2cc(Oc3ccc4c(c3)C(=O)OC4=O)ccc21	2.12%
COC(OC)C(C)c1ccccc1 (stereo not drawn)	-3.44%
Nc1ccc(S(=O)(=O)NC(=O)c2ccccc2)cc1	0.887% [at 42.5 µM]
Nc1nc(=O)n([C@@H]2O[C@H](CO)[C@@H](O)[C@@H]2F)cc1I	0% [at 42.5 µM]
CCCCCCCC/C=C\CCCCCCCC(=O)OC[C@@H](O)[C@H]1OC[C@H](O)[C@H]1O	55.7%
O=[Si]=O	0.739%
COc1ccc(NS(=O)(=O)c2ccc(N)cc2)nn1	3.12% [at 42.5 µM]
O=C(Oc1ccccc1C(=O)O)c1ccccc1O	-6.81% [at 42.5 µM]
FC(F)(F)/C(=N\OCC1OCCO1)c1ccc(Cl)cc1	-1.85%
CCCCOC(=O)C(C)OC(=O)CCC (stereo not drawn)	8.49%
CCC(=O)c1ccc(O)cc1	-6.94% [at 42.5 µM]
CCCCOC(=O)[C@@H](C)Oc1ccc(Oc2ccc(C(F)(F)F)cn2)cc1	-0.753%
CCc1nccnc1C	0.777%
CC1=NN(c2ccc(S(=O)(=O)O)cc2)C(=O)C1N=Nc1ccccc1 (stereo not drawn)	0.592%
Nc1cc(Cl)cc(S(=O)(=O)O)c1O	4.25%
CCN1CN(CC)CN(CC)C1	0.386%
CC(C)CCCC(C)CC=O (stereo not drawn)	2.94%
CCC(O)C(C)(C)C (stereo not drawn)	5.53%
CC(C)C(=O)c1ccccc1	-7.13%
O=P(O)(O)OCC(O)CO (stereo not drawn)	12.6% [at 42.5 µM]

Experiment: qHTS assay to identify small molecule antagonists of the TGF-beta/Smad signaling pathway - cell viability counter screen (AID 1346824); further: nearly all actives have a fitted effect of over 50% in size
Details: SBE-bla HEK293T viability, CellTiter-Glo luminescence; series mostly up to 76.8 µM; viability change, negative = cytotoxic: at the top concentration
How it was run: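 SBE-bla HEK 293T cells were plated overnight at 37 C, then given compounds in DMSO plus TGF-beta1 (added as 0.25 ng/mL solution) for 5 hr. After the bla read, CellTiter-Glo was added to the same wells and luminescence read after 30 min at room temperature.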

SMILES	viability change, negative = cytotoxic
CCC1COC(=O)O1 (stereo not drawn)	2.66%
O=C1OC(=O)c2ccccc21	0.0808%
CCCOC(=O)CCCCC(=O)OCCC	-4.85%
C=CCOCC(CO)(COCC=C)COCC=C	-1.55% [at 35.3 µM]
CC(C)COC(=O)/C=C/c1ccccc1	4.71%
OCCCCCCCl	10.8%
COCC(=O)Nc1c(I)c(C(=O)NCC(O)CO)c(I)c(C(=O)N(C)CC(O)CO)c1I (stereo not drawn)	-4.87% [at 35.3 µM]
N#CCCOCCOCCC#N	-6.66%
COC(/C=C(\C)CCC=C(C)C)OC	3.67%
O=C(O)/C=C/c1ccccc1	2.16%
C=CCOc1c(Br)cc(Br)cc1Br	-2.33%
CC(CC(=O)O)CC(C)(C)C (stereo not drawn)	-0.623%
COC(=O)CCC(=O)O	-11.3%
O=C1OC(=O)c2cc(Oc3ccc4c(c3)C(=O)OC4=O)ccc21	-2.13%
CCCCCC1Nc2cc(C(F)(F)F)c(S(N)(=O)=O)cc2S(=O)(=O)N1 (stereo not drawn)	1.44% [at 35.3 µM]
COC(OC)C(C)c1ccccc1 (stereo not drawn)	-6.49%
Nc1ccc(S(=O)(=O)NC(=O)c2ccccc2)cc1	9.5% [at 35.3 µM]
Nc1nc(=O)n([C@@H]2O[C@H](CO)[C@@H](O)[C@@H]2F)cc1I	4.18% [at 35.3 µM]

SMILES	viability change, negative = cytotoxic
CCCCCCCC/C=C\CCCCCCCC(=O)OC[C@@H](O)[C@H]1OC[C@H](O)[C@H]1O	6.51%
O=[Si]=O	-8.02%
COc1ccc(NS(=O)(=O)c2ccc(N)cc2)nn1	1.3% [at 35.3 µM]
O=C(Oc1ccccc1C(=O)O)c1ccccc1O	-5.24% [at 35.3 µM]
FC(F)(F)/C(=N\OCC1OCCO1)c1ccc(Cl)cc1	1.17%
CCCCCCCCC(=O)OCC	15.6%
CCC(=O)c1ccc(O)cc1	-0.558% [at 35.3 µM]
CCCCOC(=O)[C@@H](C)Oc1ccc(Oc2ccc(C(F)(F)F)cn2)cc1	-1.49%
CCc1nccnc1C	6.4%
CC1=NN(c2ccc(S(=O)(=O)O)cc2)C(=O)C1N=Nc1ccccc1 (stereo not drawn)	4.23%
Nc1cc(Cl)cc(S(=O)(=O)O)c1O	2.45%
CCN1CN(CC)CN(CC)C1	1.97%
CC(C)CCCC(C)CC=O (stereo not drawn)	1.44%
CCC(O)C(C)(C)C (stereo not drawn)	10.9%
CC(C)C(=O)c1ccccc1	-1.04%
O=P(O)(O)OCC(O)CO (stereo not drawn)	-3.92% [at 35.3 µM]
CCN(CCC#N)c1ccccc1	3.56%
CC(=O)/C=C/c1ccco1	0.693%
